The sample as a whole holds a higher share of hits than the screen did.
AMA1-RON2 inh: qHTS for Inhibitors of AMA1-RON; Towards Development of Antimalarial Drug Lead: Primary Screen | Potency, µM (series often up to 58.2 µM), hits mostly inhibitors | 360,000 tested, 0.2% active | AID 720542, 2013 | AlphaScreen AMA1-biotinylated RON2 peptide binding; active = well fitted inhibition curve with a large enough effect; inconclusive = small, poorly fitted or top-dose-only effect; inactive = no such curve, though single readings can be large or run the other way; note: nearly all actives have a fitted effect of over 45% in size
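AMA1 (3D7) with his tag at 25 nM final met compounds first, then biotinylated RON2 peptide at 25 nM; detection used donor plus acceptor beads, 10 µg/mL apiece, read by AlphaScreen after 30 min at room temperature.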
LASV entry inh: qHTS for Inhibitors of binding or entry into cells for Lassa Virus | Lassa virus pseudotype entry inhibition, cell reporter | Potency, µM (titrated, usually from 37.9 µM), hits mostly inhibitors | 300,000 tested, 1.2% active | AID 540256, 2011; calls by dose curve; tested in HEK293 cells; note: nearly all actives have a fitted effect of over 50% in size
Shiga inhibitor: A qHTS for Small Molecule Inhibitors of Shiga Toxin | Vero cells, Shiga toxin protein synthesis inhibition reporter | inhibition, % at 38.7 µM | 290,000 tested, 9.2% active | AID 2315, 2010; in the data active = inhibition mostly above about 28%, no sharp cut-off; inactive = mostly below about 43%
MARV entry inh: qHTS for inhibitors of binding or entry into cells for Marburg Virus | Marburg virus pseudotyped entry inhibition, cell reporter | Potency, µM (titrated, usually from 37.8 µM), usual class: inhibitors | AID 540276, 2011 | 300,000 tested, 1.8% active; calls by dose curve; tested in HEK293 cells
CHX counter: Cycloheximide Counterscreen for Small Molecule Inhibitors of Shiga Toxin; cell reporter, cycloheximide protein synthesis inhibition counterscreen; AID 2314, 2010; 300,000 tested, 12% active; max response, %; in the data active = max response mostly above about 13%, no sharp cut-off; inactive = mostly below about 14%; note: read at 38.3 µM for the half of the compounds with a filed dose
Of the large screens only hits and unclear results are named; the others gave an inactive call.

COC(=O)c1ccc2nc(NC(=O)CSCC(=O)OCC(=O)c3ccccc3)sc2c1	CHX counter 36
COc1cccc2c1C(=O)c1c(O)c3c(c(O)c1C2=O)C[C@](O)(C(C)=O)C[C@H]3O[C@@H]1C[C@@H](N)[C@@H](O)[C@@H](C)O1	none (no result: LASV entry inh, Shiga inhibitor, MARV entry inh, CHX counter)
Cc1cc(OCc2cc(C(=O)N(C)C(C)c3ccccn3)no2)cc(C)c1Cl (stereo not given)	Shiga inhibitor 102, CHX counter 41 (no result: LASV entry inh, MARV entry inh)
CC(C)C(CCNC(=O)CC(Cc1ccccc1)c1ccco1)c1ccco1 (stereo not given)	MARV entry inh inconclusive, CHX counter 22
Cc1cc(C(=O)N/N=C/c2ccc(OCc3ccccc3)cc2)c(C)o1	LASV entry inh inconclusive, CHX counter 22
COc1ccc(-c2cn3cc(C(=O)NN)ccc3n2)cc1	LASV entry inh inconclusive, Shiga inhibitor 42, MARV entry inh inconclusive, CHX counter 24
CC(C)CCCC(C)CCCC(C)CCCC(C)C(=O)O (stereo not given)	none (no result: AMA1-RON2 inh, LASV entry inh, MARV entry inh)
Cc1ccccc1OC(=O)CSc1nnc(-c2ccc3c(c2)OCO3)o1	none (no result: AMA1-RON2 inh, Shiga inhibitor, CHX counter)
Cc1cc(NC(=O)c2ccco2)ccc1NC(=O)Cc1cccs1	Shiga inhibitor 32, CHX counter 20
N#CCC1(O)C(=O)N(Cc2ccccc2)c2ccccc21 (stereo not given)	none (no result: LASV entry inh, Shiga inhibitor, MARV entry inh, CHX counter)
C[C@@H]1CN([C@H](C)CO)C(=O)CCCn2cc(nn2)CO[C@H]1CN(C)S(=O)(=O)c1ccccc1	none (no result: LASV entry inh, Shiga inhibitor, MARV entry inh, CHX counter)
CC1CC(=O)N(c2ccc(NCCc3ccccc3)c([N+](=O)[O-])c2)C1=O (stereo not given)	Shiga inhibitor 68, CHX counter 31
COc1ccc2[nH]c(=O)c(CNc3ccccc3)cc2c1	LASV entry inh inconclusive, Shiga inhibitor 73, CHX counter 43
C=CCN1C(=O)[C@]2(O[C@H](C)CC3=CCCC32)c2c(Br)cccc21 (stereo not given in full)	LASV entry inh inconclusive (no result: AMA1-RON2 inh, Shiga inhibitor, CHX counter)
Cc1nn2c(-c3ccccc3)ccnc2c1-c1ccccc1	LASV entry inh inconclusive, Shiga inhibitor 94.4, MARV entry inh inconclusive, CHX counter 48.7
CC(NC(=O)CCCc1nnc2n(C)c(=O)c3sccc3n12)c1ccccc1 (stereo not given)	none (no result: LASV entry inh, MARV entry inh)
N/C(=N\OC(=O)N1CCOCC1)c1ccc(Cl)cc1	LASV entry inh inconclusive, Shiga inhibitor 53, MARV entry inh 10µM, CHX counter 55
CC1(C)C2CCC1(CS(=O)(=O)N1CCCc3ccccc31)C(=O)C2 (stereo not given)	CHX counter 18.1
COc1ccc(N2CCN(C(=O)CCc3nnc4ccc(N5CCOCC5)nn34)CC2)cc1	none
CC(=O)OCC(=O)N1N=C(c2ccc3ccccc3c2)CC1c1ccccc1 (stereo not given)	CHX counter 33
Cc1ccc(C(=O)NNC(=O)/C=C\C(=O)O)cc1	LASV entry inh inconclusive, Shiga inhibitor 70.0, CHX counter 41.8
O=C(O)CCc1cc(F)c(S(=O)(=O)N2CCN(S(=O)(=O)c3ccc4c(c3)OCCO4)CC2)cc1F	none (no result: AMA1-RON2 inh, LASV entry inh, MARV entry inh)
CC(=O)c1c(C)[nH]c(C(=O)NCCc2c[nH]c3ccccc23)c1C	Shiga inhibitor 41, CHX counter 39
Cc1ccccc1NC(=O)CSc1ccc(-c2ccccn2)nn1	LASV entry inh inconclusive, MARV entry inh inconclusive
CC(=O)Nc1ccc(NC2=CC(=O)c3ccccc3C2=O)cc1	Shiga inhibitor 111, MARV entry inh inconclusive, CHX counter 55
Cc1ccccc1NC(=O)CSc1nc(-c2ccco2)nc2cc(=O)[nH]n12	none (no result: AMA1-RON2 inh, Shiga inhibitor, MARV entry inh, CHX counter)
O=C(Nc1ccc(Cl)c(S(=O)(=O)N2CCOCC2)c1)c1ccc(OCC2CCCO2)cc1 (stereo not given)	LASV entry inh inconclusive, MARV entry inh 2.2µM
COc1cc2cccc(OC)c(=O)c2c(O)c1OC	CHX counter 33.8
Cc1c(/C=C/C(=O)c2ccc(O)cc2)cnn1C	Shiga inhibitor 49, CHX counter 19
COc1ccccc1NC(=S)NNC(=O)c1ccc(O)cc1	MARV entry inh inconclusive, CHX counter 24.1
C/C=C/c1ccc(OCCCCn2cncn2)c(OC)c1	AMA1-RON2 inh inconclusive, Shiga inhibitor 54, CHX counter 34
CCOC(=O)[C@]12CCCC=C1N(Cc1ccccc1)C(=O)[C@H](CC(=O)N1CCC(c3ccccc3)CC1)C2	none (no result: LASV entry inh, Shiga inhibitor, MARV entry inh, CHX counter)
O=C(NCC(c1cccnc1)N1CCc2ccccc21)C(=O)Nc1ccccc1F (stereo not given)	none (no result: AMA1-RON2 inh, Shiga inhibitor, MARV entry inh, CHX counter)
O=C(CSc1nc2ccccc2c(=O)n1-c1ccc(F)cc1)Nc1ccc(C(=O)O)cc1	none
O=C(C(=O)c1ccc(O)cc1)c1ccccc1	none (no result: LASV entry inh, MARV entry inh)
COc1ccc(-n2c(O)c(Cc3ccccc3)c(=O)n3nc(-c4ccccc4)c(=O)cc23)cc1	AMA1-RON2 inh inconclusive, LASV entry inh inconclusive, CHX counter 11
Cc1c(Cl)cccc1NC(=O)CCC(=O)NNC(=O)c1ccccc1	none
COc1cc(C(=O)N2CCNC(=O)C2CC(=O)Nc2ccc(C)c(C)c2)cc(OC)c1OC (stereo not given)	none (no result: AMA1-RON2 inh, Shiga inhibitor, CHX counter)
CSc1nc2ccc(NC(=O)NC(=O)c3c(F)cccc3F)cc2s1	CHX counter 17
O=C(Cc1ccc(Cl)cc1)c1ccc(O)cc1	Shiga inhibitor 110.4, CHX counter 48.2 (no result: LASV entry inh, MARV entry inh)
COc1ccc(NC(=O)CSc2nc(N)c3cc4c(nc3n2)CC(C)(C)OC4)cc1	LASV entry inh inconclusive, MARV entry inh inconclusive
CCN(CC)C(=O)OCCc1cc2ccccc2c(=O)o1	none (no result: LASV entry inh, Shiga inhibitor, MARV entry inh, CHX counter)
Cc1cc(C)nc(SCCn2c(N3CCOCC3)nc3c2c(=O)[nH]c(=O)n3C)n1	none (no result: LASV entry inh, MARV entry inh)
CCOc1ccc(-c2nc(-c3ccccc3)no2)cc1OCC	Shiga inhibitor 70, CHX counter 29 (no result: LASV entry inh, MARV entry inh)
COc1ccc(-n2cnc3cc(NC(=O)c4ccco4)ccc32)cc1	none
CCOc1ccc(OCc2ccc(C(=O)NC(C)C)o2)cc1	Shiga inhibitor 43, CHX counter 40 (no result: LASV entry inh, MARV entry inh)
CSc1ccccc1C(=O)Nc1ccccc1C(=O)NC(C)C	none
CCCCCCC1(C)NC(c2ccc3c(c2)OCO3)=CC(c2cc(Br)ccc2O)N1 (stereo not given)	none (no result: AMA1-RON2 inh, LASV entry inh, MARV entry inh)
CC(C)N1C(=O)C(=O)N(CC(=O)N2c3ccccc3CC2C)C1=O (stereo not given)	none (no result: LASV entry inh, Shiga inhibitor, MARV entry inh, CHX counter)
CCOC(=O)C1(Cc2ccccc2)CCCN(C(=O)c2cnn(CC)c2)C1 (stereo not given)	Shiga inhibitor 73, MARV entry inh inconclusive, CHX counter 29
COc1cc(C(=O)Nc2ccc(NC(=O)c3ccco3)nc2)cc(OC)c1OC	LASV entry inh inconclusive
CCCCSc1ccc(NC(=O)c2cccnc2)cc1	CHX counter 14
O=C(COC(=O)c1cccnc1)c1ccc(Cl)c(Cl)c1	LASV entry inh inconclusive
